Assay outcomes as filed in PubChem BioAssay.
Shown are actives, neighbours in structure and some others; about 2.7% of the full set was active somewhere.
PAX8 reporter: inhibitors of PAX8 transcriptional activity in RMG-I cells; hit rate 1.2% among 360,000; RMG-I TPO-luciferase reporter, SteadyGlo, 24 h; inhibition, % at 12.6 µM; AID 652154;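 active means mean replicate inhibition at least 60% with every replicate also reaching 60%; inconclusive means only one of the two criteria is met; inactive means mean below 60% and not all replicates reaching 60%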;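 further: luciferase light reporting Pax8 driven TPO promoter activity; plate controls were median of neutral control wells for no effect and mitoxantrone controls for full effect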
PGC1a acetyl inh: PGC1a acetylation modulation, inhibitor mode; U2OS PGC1a acetylation, AlphaScreen anti-acetyl-lysine; with virally co-expressed GCN5 acetyltransferase; inhibition, % at 15.6 µM; hit rate 0.17% among 350,000; AID 651687;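 active means every replicate shows inhibition of at least 40%; inconclusive means mean inhibition at least 40% but some replicate below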;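 further: 0% = neutral control wells and 100% = positive control wells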
INS-1E GSIS act: GLuc luminescence reporter in INS-1E cells, primary screen for activators of glucose-dependent secretion of insulin; INS-1E GLuc reporter insulin secretion, 2-3 h; activation, % at 16.6 µM; hit rate 0.61% among 370,000;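 active means lowest replicate activation of at least 40%, so every replicate reaches that level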;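 further: 0% = median of neutral control wells and 100% = median of IBMX positive control wells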
CFTR F508del cor: correctors of CFTR F508del function in bronchial epithelial cells; hit rate 0.36% among 350,000; CFBE cells, YFP halide quenching; stimulated with forskolin plus potentiator P3; % fluorescence drop versus neutral controls; activity (quench increase), % at 7.58 µM; AID 720511;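 active means mean added fluorescence quench of at least 8% versus neutral control, with both replicates also reaching 8%; inconclusive means only one of the mean or replicate conditions met; inactive means mean below 8% and not both replicates reaching 8%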;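 further: cells transiently co-express mutant CFTR-F508del with the halide-sensitive YFP; corrector assay measuring rescue of mutant channel to the surface after 24 h compound exposure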
EWS-Fli block: blocks EWS/Fli oncoprotein-driven transcription; A673 NR0B1-luciferase reporter, viability-normalised; inhibition, % at 12.6 µM; hit rate 0.67% among 350,000;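 active means mean inhibition of at least 50% after viability correction, with every replicate also passing that limit; inconclusive means mean reaches 50% but only one of two replicates passes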;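 further: firefly luciferase signal divided by Alamar Blue viability fluorescence both relative to DMSO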
HIV Env fusion: inhibitors of HIV Env-mediated cell fusion; HeLa-JRFL Env/CEM21 cell fusion, luciferase; inhibition, % at 12.3 µM; hit rate 1.1% among 360,000; AID 651610;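 active means mean replicate inhibition score of at least 50 and every replicate individually at or above 50; inconclusive means only one of the two criteria met; inactive means mean below 50 and not all replicates reaching 50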;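 further: 0% = plate neutral controls and 100% = maraviroc near 300 nM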
* = called active by the depositor; ? = inconclusive; · = no result given; [ ] = another dose, or the depositor's remark.

SMILES	PAX8 reporter	PGC1a acetyl inh	INS-1E GSIS act	CFTR F508del cor	EWS-Fli block	HIV Env fusion
CCCn1c(O)c(N=NC(=O)CNC(=O)c2cccnc2)c2ccccc21	13.6	-27.2	10.1	2.0	·	7.7
COc1nc(-c2ccccc2)c2cc(C)ccc2n1	4.7	11.0	72.0*	-0.8	7.9	9.5
N/C(=N\OC(=O)c1ccc(Cl)cc1Cl)c1ccccn1	77.2*	·	2.7	·	·	22.2
Cc1sc2nc(C(C)C)nc(SCC(=O)N3CCN(C(=O)c4ccco4)CC3)c2c1C	·	-23.5	·	·	·	62.0*
C[C@H]1CCCCO[C@H](CN(C)Cc2ccc(C(F)(F)F)cc2)[C@@H](C)CN([C@@H](C)CO)C(=O)c2cc(NC(=O)Nc3ccc4c(c3)OCO4)ccc2O1	45.8	3.8	-10.1	4.5	8.5	59.9*[16.7 µM]
COc1ccc(S(=O)(=O)Nc2ccc3c(c2)C(=O)N([C@H](C)CO)C[C@@H](C)[C@H](CN(C)C(=O)Nc2ccc(C(F)(F)F)cc2)OCCCC[C@H](C)O3)cc1	76.9*	7.7	5.7	-4.8	18.9	35.0[16.7 µM]
O=C(CSc1nnc2n1CCCCC2)NCc1ccccc1	20.0	8.0	·	-1.2	-3.8	57.8*
C[C@@H]1CN([C@@H](C)CO)C(=O)Cc2cc(NC(=O)Cc3cn(C)c4ccccc34)ccc2O[C@@H]1CN(C)S(C)(=O)=O	-11.2	7.5	5.7	-3.9	9.5	·
OC(CNCCc1ccc(C(F)(F)F)cc1)COc1cccc2ccccc12 (stereo unspecified)	49.7	7.8	505.5*	·	·	13.8
C[C@H]1CN([C@@H](C)CO)C(=O)Cc2cc(NC(=O)Nc3ccc(C(F)(F)F)cc3)ccc2O[C@H]1CN(C)CC1CCCCC1	-6.9	-17.5	20.2	-0.6	0.4	2.7[16.7 µM]
CCCn1c(=S)[nH]c2cc(C(=O)N3CCN(C(=O)OCC)CC3)ccc2c1=O	12.1	-13.4	-12.0	-1.6	·	-3.0
COc1ccc(-c2ccccc2[C@H]2[C@@H]3C=CC[C@@H](C)[C@@H]3C(=O)N2Cc2ccccc2)cc1	7.2	-35.7	4.1	1.7	21.8	125.6*
COc1ccc(C(=O)N/N=C/c2ccc(OC(=O)c3cccs3)cc2)cc1	100.7*	·	8.3	-0.3	-3.1	·
O=C(OCC(=O)N1CCN(c2ccccc2)CC1)c1cccc([N+](=O)[O-])c1	-11.0	·	-5.8	0.7	2.8	71.2*
COc1ccc(C(C)=O)cc1CS(=O)(=O)CC(=O)NCCc1c[nH]c2ccccc12	23.9	-1.4	·	12.2*	-9.9	-11.4
O=C(Nc1cccc(S(=O)(=O)NCc2ccco2)c1)c1cc(-c2ccccc2)nc2ccccc12	76.0*	·	8.6	0.5	17.2	28.0
COc1ccc(NC(=O)Nc2ccc3c(c2)CC(=O)N([C@@H](C)CO)C[C@@H](C)[C@H](CN(C)Cc2ccc(C(F)(F)F)cc2)O3)cc1	45.0	-4.4	-8.3	-0.2	21.0	60.5*[16.7 µM]
COCC(=O)Nc1ccc2c(c1)OC[C@@H](C)N(C(=O)COC)C[C@@H](C)[C@@H](OC)CN(C)C2=O	11.0	5.0	-7.2	-2.3	-4.2	·
CC(C)(C)[S@](=O)N1Cc2cc(C(=O)N[C@@H]3CCN(Cc4ccccc4)C3)nc(-c3cccc(-c4cncnc4)c3)c2[C@@H]1CCO	·	·	-3.6	·	·	·
C[C@H]1CN([C@@H](C)CO)C(=O)c2cc(NS(=O)(=O)c3ccc(F)cc3)ccc2O[C@@H]1CN(C)Cc1ccc(C(F)(F)F)cc1	-11.4	7.9	-16.3	0.5	-1.0	19.2[16.7 µM]
COc1ccc(C(C(=O)NC(C)(C)C)N(C[C@H]2CC[C@@H]([C@@H]3CC[C@H](CO)O3)O2)C(=O)c2ccccc2)cc1 (stereo partly specified)	-22.5	·	3.4	0.2	-0.5	62.3*
CCN(CC)CCn1c(=N)n(CCOc2ccccc2)c2ccccc21	·	-15.4	40.7	·	·	56.2*
CC1=C(SCc2ccccc2)C(=O)c2ccccc2C1=O	64.2*	15.0	-22.4	-1.8	38.9	-31.5
O=C(NNC(=O)c1ccncc1)Nc1ccc(Cl)cc1	-8.1	·	-8.8	8.2*	-17.4	-10.2
O=C(C[C@H]1CC[C@@H](NC(=O)Nc2cc(F)ccc2F)[C@@H](CO)O1)Nc1ccccc1	·	12.3	-27.0	1.0	3.3	-9.2[16.7 µM]
SMILES	PAX8 reporter	PGC1a acetyl inh	INS-1E GSIS act	CFTR F508del cor	EWS-Fli block	HIV Env fusion
COc1ccc(CNC(=O)c2cnn3c(C(F)F)cc(C)nc23)cc1	·	-7.2	79.8*	·	·	·
C[C@@H]1CN([C@H](C)CO)C(=O)Cc2cc(NS(=O)(=O)c3cccs3)ccc2O[C@H]1CN(C)S(=O)(=O)c1ccc(F)cc1	-31.3	2.8	15.4	0.5	4.1	-7.7[16.7 µM]
CCOC(=O)c1c(C)oc2cc(Cl)c(O)c(CN(C)C)c12	-134.0	3.3	24.8	4.2	0.9	3.7
O=C(Nc1ccncc1)c1ccc(Cl)c(S(=O)(=O)N2CCc3ccccc32)c1	49.3	·	-17.6	-6.1	29.5	89.6*
C[C@H]1CN([C@@H](C)CO)C(=O)c2cc(NC(=O)Nc3ccc(C(F)(F)F)cc3)ccc2O[C@@H]1CN(C)Cc1ccc(Cl)c(Cl)c1	·	1.5	-2.5	4.2	57.9*	·
O=C(c1ccncc1)N1CC2(C1)[C@@H](c1ccccc1)[C@H](CO)N2C(=O)CC1CC1	-8.9	10.0	1.2	-0.5	5.6	·
COc1ccc2nc(-c3ccc(CN4CCC(c5nc6ccccc6[nH]5)CC4)cc3)c(-c3ccccc3)nc2c1	40.0	·	-17.9	0.8	21.8	41.6
CCCNC(=O)c1ccc2c(=O)c(O)c(-c3ccc(F)cc3)[nH]c2c1	·	7.2	·	·	·	·
Cc1cc2oc(C(=O)NCCc3ccc(S(N)(=O)=O)cc3)cc(=O)c2cc1C	13.3	-5.5	9.0	-1.0	1.0	12.2
C[C@@H]1CCCCO[C@@H](CN(C)Cc2ccc(C(=O)O)cc2)[C@@H](C)CN([C@@H](C)CO)C(=O)c2cc(NC(=O)Cc3ccccc3)ccc2O1	-24.1	-1.4	1.6	-1.4	44.8	-9.4[16.7 µM]
C[C@@H]1CN([C@H](C)CO)C(=O)c2cc(NC(=O)Nc3ccc(F)cc3)ccc2O[C@@H](C)CCCCO[C@H]1CN(C)C(=O)C1CCCCC1	86.0*	5.0	-18.1	-0.2	17.4	40.4[16.7 µM]
Cn1nnnc1Sc1ncnc2scc(-c3ccccc3C(F)(F)F)c12	49.1	-7.1	50.3	-11.4	4.7	1.6
CC(=O)N(C)C[C@@H]1Oc2ccc(N(C)C)cc2CC(=O)N(C)C[C@@H]1C	·	·	10.8	·	·	·
